Experimental findings from publication PMC4336329 (PLoS ONE, 2015) are described below.

About 14,000 (4.5%) of roughly 310,000 compounds showed an effect of 50% or more. Effects have a minus sign here. The entries come from a sample that favours strong results as a whole.
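Also: peak tail current of the secondary pulse compared with the same well before compound.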

In this assay the target is human ether-à-go-go-related gene (hERG) potassium channel (human, UniProt Q12809). The assay can be described thus: primary screen, population patch clamp on CHO cells stably expressing hERG; higher = less effect of the substance.
Sequence of human ether-à-go-go-related gene (hERG) potassium channel (Q12809 whole entry, looked up): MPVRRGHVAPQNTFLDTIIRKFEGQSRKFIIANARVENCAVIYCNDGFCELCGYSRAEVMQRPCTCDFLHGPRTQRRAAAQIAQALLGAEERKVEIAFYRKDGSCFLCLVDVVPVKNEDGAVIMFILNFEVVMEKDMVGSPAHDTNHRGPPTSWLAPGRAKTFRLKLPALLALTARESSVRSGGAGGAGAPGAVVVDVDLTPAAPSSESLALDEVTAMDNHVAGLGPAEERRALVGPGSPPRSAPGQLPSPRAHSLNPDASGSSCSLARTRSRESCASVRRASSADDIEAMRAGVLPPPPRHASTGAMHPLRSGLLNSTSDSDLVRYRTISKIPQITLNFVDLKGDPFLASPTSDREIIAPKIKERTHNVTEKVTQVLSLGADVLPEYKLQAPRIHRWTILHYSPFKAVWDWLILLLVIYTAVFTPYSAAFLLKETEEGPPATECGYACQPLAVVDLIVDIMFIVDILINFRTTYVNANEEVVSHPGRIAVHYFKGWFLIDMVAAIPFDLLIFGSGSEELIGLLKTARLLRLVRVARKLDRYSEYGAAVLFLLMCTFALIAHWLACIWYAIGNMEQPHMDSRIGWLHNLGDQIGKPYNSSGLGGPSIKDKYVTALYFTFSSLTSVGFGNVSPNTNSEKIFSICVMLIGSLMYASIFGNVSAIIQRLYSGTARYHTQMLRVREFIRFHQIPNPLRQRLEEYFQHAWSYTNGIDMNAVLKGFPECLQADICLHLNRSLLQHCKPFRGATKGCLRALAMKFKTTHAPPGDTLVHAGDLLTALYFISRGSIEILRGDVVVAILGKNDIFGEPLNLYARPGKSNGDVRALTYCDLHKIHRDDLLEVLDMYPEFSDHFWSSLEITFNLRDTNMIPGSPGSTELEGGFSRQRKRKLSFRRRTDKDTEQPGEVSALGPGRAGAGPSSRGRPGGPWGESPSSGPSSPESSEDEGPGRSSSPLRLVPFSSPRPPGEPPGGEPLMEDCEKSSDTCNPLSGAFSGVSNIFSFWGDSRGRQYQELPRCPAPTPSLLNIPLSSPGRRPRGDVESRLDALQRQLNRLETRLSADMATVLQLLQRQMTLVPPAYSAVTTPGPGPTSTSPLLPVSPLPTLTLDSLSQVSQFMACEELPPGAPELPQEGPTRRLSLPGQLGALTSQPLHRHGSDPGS
On to `O=C(c1cc2sccc2n1Cc1ccc(F)cc1)N1CCCc2ccccc21`, for which the “hERG current change (%, negative = inhibition) at 10uM” value is 15.3%. Next, `CC1CN(C(=O)CN2C(=O)NC3(CCCC3)C2=O)C(=Nc2cccc(S(=O)(=O)N(C)C)c2)S1` (stereo not shown): -32%.

For the compound `COc1cc(NS(=O)(=O)c2ccc(NC(=S)NC(=O)c3ccco3)cc2)ncn1`, the “hERG current change (%, negative = inhibition) at 10uM” value came out at 20.4%. As for `Cc1ccc(CN2CCN(Cc3cnn(-c4ccc(Cl)cc4)c3)CC2CCO)o1` (stereo not shown), the “hERG current change (%, negative = inhibition) at 10uM” value is recorded as -69.8%.

For `Cn1c(N)c(C(=O)COC(=O)COc2ccccc2C#N)c(=O)n(C)c1=O`, the “hERG current change (%, negative = inhibition) at 10uM” value came to -23.2%. With `O=C(c1ccc(CS(=O)c2ccccc2Cl)o1)N1CCN(c2ccccc2)CC1` (stereo not shown), the “hERG current change (%, negative = inhibition) at 10uM” value is on record as -38.2%. As for `Cc1ccc2nc(-c3ccc(NS(=O)(=O)c4ccc(F)c(F)c4)cc3)sc2c1`, the figure is 23.3%; as for `COc1ccc(NC(=O)COc2coc(CN3c4ccccc4CC3C)cc2=O)cc1` (stereo not shown), 5.06%. For the compound `Cc1cc(C(=O)Nc2ccc(C(=O)O)cc2)c(C)o1`, the “hERG current change (%, negative = inhibition) at 10uM” value amounted to 23.9%.

For the compound `COc1ccc(-c2csc(NC(=O)C3CC(=O)N(Cc4ccco4)C3)n2)cc1` (stereo not shown), the “hERG current change (%, negative = inhibition) at 10uM” value is -70.4%. Next, `CCc1ccccc1OCC(=O)OCC(=O)c1c(N)n(C)c(=O)n(C)c1=O`: -53.6%; `O=C(CSc1n[nH]c(=O)n1-c1cccnc1)N1CCOCC1`: 12%; `CCN(CC)S(=O)(=O)c1ccc(N2CCCC2)c(NC(=O)C2=COCCO2)c1`: -40%. On to `NC(=O)C1CCN(CC(=O)Nc2ccccc2Sc2ccc(Cl)cc2)CC1`, for which the “hERG current change (%, negative = inhibition) at 10uM” value is listed as -53.7%. Next, `Cc1cccc(N2CCN(C(=O)CCn3c(=O)[nH]c4ccsc4c3=O)CC2C)c1` (stereo not shown): 21.5%; `COCCCNc1nc2c(-c3cccc(C(F)(F)F)c3)nnn2c2ccccc12`: -1.31%.

`O=C(NCC1CCCO1)C(c1ccc(F)cc1)N(Cc1ccc(F)cc1)C(=O)Cn1nnc(-c2cccs2)n1` (stereo not shown): the “hERG current change (%, negative = inhibition) at 10uM” value is -10.9%. Next, `CCN1CC(CN(C)Cc2nc(-c3ccc(OC)c4ccccc34)oc2C)CC1=O` (stereo not shown): -37.2%; `N#C/C(=C/c1ccc(F)cc1)S(=O)(=O)c1ccccc1`: 21.3%.

Regarding `COc1cccc(C2C(C(=O)c3sc(C)nc3C)=C(O)C(=O)N2CCN2CCOCC2)c1` (stereo not shown), the “hERG current change (%, negative = inhibition) at 10uM” value was 10.8%. `COc1ccc(C2=NN(C(=O)CSc3nc(=O)n4cccc(C)c4n3)C(c3ccc(C)cc3)C2)cc1` (stereo not shown): the “hERG current change (%, negative = inhibition) at 10uM” value was 4.53%. Turning to `COc1cccc(C(=O)NCC(=O)N/N=C/c2cn[nH]c2-c2ccccc2)c1`, the “hERG current change (%, negative = inhibition) at 10uM” value is -4.6%. Next, `OCCC1CN(Cc2cccn2-c2cccnc2)CCN1C1CCCCC1` (stereo not shown): -28.1%; `Cc1ccc(-c2nn(-c3ccccc3Cl)cc2C(=O)NCC2CCCO2)cc1` (stereo not shown): -0.0276%. As for `COc1ccc(S(=O)(=O)N2CCc3ccccc32)cc1C(=O)O`, the “hERG current change (%, negative = inhibition) at 10uM” value is -6.25%. Next, `O=CN1CCN(C(=O)Cc2ccc([N+](=O)[O-])cc2)CC1`: -25.6%; `Cc1ccc(N2CC(C(=O)OCC(=O)c3c(N)n(CC(C)C)c(=O)n(C)c3=O)CC2=O)cc1` (stereo not shown): -3.07%. Regarding `O=C(c1cc(COc2ccc(F)cc2Cl)on1)N1CCC(c2ccncc2)CC1`, the “hERG current change (%, negative = inhibition) at 10uM” value was -72.5%. Next, `CCCCNC(=O)C1CC(c2ccc(C(F)(F)F)cc2)=NO1` (stereo not shown): 3.73%. As for `COc1ccc(N(Cc2cc3ccccc3[nH]c2=O)S(=O)(=O)c2ccccc2)cc1`, the figure is 2.91%.

For `Cc1ccccc1OCC(=O)Nc1ccc2c(c1)OCO2`, the “hERG current change (%, negative = inhibition) at 10uM” value is -7.9%.

For the compound `CN(CC(=O)Nc1ccc(F)cc1)C(=O)c1cc(-c2ccco2)nc2ccccc12`, the “hERG current change (%, negative = inhibition) at 10uM” value turned out to be -32.5%. As for `O=C1CN(C(=O)c2cccc(F)c2)C(c2ccc(F)cc2)c2cc(F)ccc2N1` (stereo not shown), the figure is -15.4%; as for `Cc1cccc(S(=O)(=O)Nc2ccc(-c3ccc4nncn4n3)cc2)c1`, -123%; as for `Cc1cc(Br)c(S(=O)(=O)NCc2ccncc2)cc1C`, 7.87%. With `COc1cc(-c2[nH]ncc2CN2CCN(Cc3cccs3)CC2)cc(OC)c1OC`, the “hERG current change (%, negative = inhibition) at 10uM” value is -50.3%.

With `Cc1ccccc1OCCC(=O)OCC(=O)Nc1cc(S(=O)(=O)N2CCOCC2)ccc1Cl`, the “hERG current change (%, negative = inhibition) at 10uM” value is given as -27.8%. As for `O=C(c1ccc(COc2ccc(Cl)cc2Cl)o1)N1CCCC1`, the figure is -43.1%. Consider `CCN(CC)c1nc(Nc2ccccc2)nc(Oc2ccc(=O)[nH]n2)n1`, for which the “hERG current change (%, negative = inhibition) at 10uM” value is recorded as -14.2%. Take `NC(=O)NOCc1ncc(C(F)(F)F)cc1Cl`: the “hERG current change (%, negative = inhibition) at 10uM” value is recorded as 10.4%. As for `Cc1cc(Cl)ccc1NC(=O)CSc1nnc(Cc2cccs2)n1Cc1ccco1`, the figure is -45.3%; as for `COc1ccc(CCN=C(N)NS(=O)(=O)c2cc(F)ccc2F)cc1`, -17.2%; as for `Cc1ccccc1NC(=O)c1csc2c1CCCC2`, -20.9%.
